From PubChem BioAssay (NCI)
This is part of a sample that, as a whole, favours compounds with a hit. Of some 79,000 tested, about 15% had one in any assay. The source made the active and inactive calls. Rule as the data show it: active = growth inhibition above about 70%; inactive = the rest.

Columns and labels:
[1] = NCI Yeast Anticancer Drug Screen. Data for the rad52 strain (AID 147);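 also: 0% = growth of vehicle-treated control cultures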; conditions: S. cerevisiae rad52 mutant growth inhibition, stronger effect = higher value
Outline: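 Vehicle-treated cultures served as the reference for growth inhibition of compound-exposed yeast bearing a DNA repair mutation.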

[2] = NCI Yeast Anticancer Drug Screen. Data for the wt1 strain (AID 149);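 also: 0% = growth of vehicle-treated wt1 cultures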; conditions: S. cerevisiae wt1 strain (SPY 50644) growth inhibition, stronger effect = higher value
Outline: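 wt1 yeast, compound-treated; % growth inhibition vs vehicle control.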

[3] = NCI Yeast Anticancer Drug Screen. Data for the mgt1 strain (AID 153); conditions: S. cerevisiae mgt1 mutant growth inhibition, stronger effect = higher value
Outline: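 mgt1 strain exposed; growth vs vehicle control recorded as inhibition.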

[4] = NCI Yeast Anticancer Drug Screen. Data for the rad50 strain (AID 155);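 also: 0% = growth of vehicle-only cultures of the same strain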; conditions: S. cerevisiae rad50 strain growth inhibition, stronger effect = higher value
Outline: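 Genetically altered yeast (DNA repair pathway); compound treatment; growth inhibition vs vehicle ctrl.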

[5] = NCI Yeast Anticancer Drug Screen. Data for the mec2-1 strain (AID 157); conditions: S. cerevisiae mec2-1 strain, stronger effect = higher value
Outline: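 Vehicle-treated cultures served as reference for growth inhibition of compound-exposed mec2-1 yeast.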

[6] = NCI Yeast Anticancer Drug Screen. Data for the rad14 strain (AID 159);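 also: 0% = growth of vehicle-treated control cultures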; conditions: S. cerevisiae rad14 strain growth inhibition, stronger effect = higher value
Outline: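 Test compounds were applied to a repair-deficient yeast strain. Its growth was then compared with that of cultures given vehicle alone, and inhibition was expressed relative to those controls.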

[7] = NCI Yeast Anticancer Drug Screen. Data for the sgs1 mgt1 strain (AID 161);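 also: 0% = growth of cultures given vehicle only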; conditions: S. cerevisiae sgs1 mgt1 strain, stronger effect = higher value
Outline: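 Genetically altered yeast, compound exposure, growth inhibition relative to vehicle.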

[8] = NCI Yeast Anticancer Drug Screen. Data for the CLN2oe strain (AID 163);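 also: 0% = growth of vehicle-only control cultures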; conditions: S. cerevisiae CLN2oe strain, stronger effect = higher value
Outline: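 Inhibition relative to vehicle-treated yeast is reported. Cells: strain with genetic alteration in cell-cycle control, grown with compound.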

[9] = NCI Yeast Anticancer Drug Screen. Data for the cln2 rad14 strain (AID 165);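 also: 0% = growth equal to vehicle treated cultures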; conditions: S. cerevisiae cln2 rad14 strain, stronger effect = higher value
Outline: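 Each compound was tested on cln2 rad14 yeast. Inhibition of growth was calculated against vehicle-exposed controls.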

[10] = NCI Yeast Anticancer Drug Screen. Data for the bub3 strain (AID 167); conditions: S. cerevisiae bub3 mutant strain, stronger effect = higher value
Outline: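 Yeast carrying a defined mutation is treated with each compound, and growth is compared with that of vehicle-exposed cells to give inhibition.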

[11] = NCI Yeast Anticancer Drug Screen. Data for the wt2 strain (AID 169);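 also: 0% = growth of vehicle-treated yeast cultures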; conditions: S. cerevisiae wt2 strain growth inhibition, stronger effect = higher value
Outline: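 Inhibition of yeast growth was determined after compound treatment, normalised to controls receiving only vehicle.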

[12] = NCI Yeast Anticancer Drug Screen. Data for the mlh1 strain (AID 171);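 also: 0% = growth of vehicle-treated control cultures of the same strain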; conditions: S. cerevisiae mlh1 strain growth inhibition, stronger effect = higher value
Outline: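 Vehicle-normalised growth inhibition of a repair- or checkpoint-altered yeast strain following compound treatment.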

[13] = NCI Yeast Anticancer Drug Screen. Data for the sgs1 strain (AID 173);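 also: 0% = growth of vehicle-only control cultures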; conditions: S. cerevisiae sgs1 mutant, stronger effect = higher value
Outline: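 Screen format: yeast with repair or checkpoint alterations, compound exposure, growth read relative to vehicle.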

[14] = NCI Yeast Anticancer Drug Screen. Data for the mlh1 rad18 strain (AID 175); conditions: S. cerevisiae mlh1 rad18 strain growth inhibition, stronger effect = higher value
Outline: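 Vehicle-treated cultures served as the reference for growth inhibition in a yeast strain carrying DNA damage repair alterations exposed to each compound.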

[15] = NCI Yeast Anticancer Drug Screen. Data for the rad18 strain (AID 177); conditions: S. cerevisiae rad18 mutant growth inhibition, stronger effect = higher value
Outline: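 Test articles were incubated with altered yeast defective in DNA damage repair. Results are given as inhibition of growth versus vehicle.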

[16] = at 5.0 µM (retest, dose inferred, filed as 0.5)
[17] = at 50.0 µM (retest, dose inferred, filed as 5.0)

Measured: growth inhibition

CN(C)c1nc2sc3c(c2c(=O)o1)CCCC3
active: [10]; [17] 92% | [10]; at 50.0 µM 75.2% | [14]; [17] 90%
inactive: [1]; at 1.2 µM 2% | [1]; at 3.7 µM 5% | [1]; at 11.0 µM 6% | [1]; at 33.0 µM 26% | [1]; at 100.0 µM 36% | [2]; at 1.2 µM -5% | [2]; at 3.7 µM -4% | [2]; at 11.0 µM -4% | [2]; at 33.0 µM 8% | [2]; at 100.0 µM 32% | [3]; at 1.2 µM -5% | [3]; at 3.7 µM -7% | [3]; at 11.0 µM 0% | [3]; at 33.0 µM 16% | [3]; at 100.0 µM 31% | [4]; at 1.2 µM 3% | [4]; at 3.7 µM 6% | [4]; [16] -4% | [4]; at 11.0 µM -13% | [4]; at 33.0 µM 29% | [4]; [17] 43% | [4]; at 50.0 µM 68.9% | [4]; at 100.0 µM 45% | [5]; at 1.2 µM 1% | [5]; at 3.7 µM -1% | [5]; [16] -4% | [5]; at 11.0 µM 0% | [5]; at 33.0 µM 26% | [5]; [17] 29% | [5]; at 50.0 µM 27.9% | [5]; at 100.0 µM 39% | [6]; at 1.2 µM 1% | [6]; at 3.7 µM -3% | [6]; at 11.0 µM 3% | [6]; at 33.0 µM 27% | [6]; at 100.0 µM 45% | [7]; [16] -7% | [7]; [17] 19% | [7]; at 50.0 µM 54.3% | [8]; at 1.2 µM 1% | [8]; at 3.7 µM -1% | [8]; at 11.0 µM -2% | [8]; at 33.0 µM 26% | [8]; at 100.0 µM 40% | [9]; [16] 26% | [9]; [17] 13% | [9]; at 50.0 µM -6.65% | [10]; at 1.2 µM 27% | [10]; at 3.7 µM 39% | [10]; [16] 39% | [10]; at 11.0 µM 44% | [10]; at 33.0 µM 55% | [10]; at 100.0 µM 69% | [11]; at 1.2 µM -1% | [11]; at 3.7 µM 0% | [11]; at 11.0 µM 1% | [11]; at 33.0 µM 26% | [11]; at 100.0 µM 35% | [12]; at 1.2 µM -3% | [12]; at 3.7 µM -4% | [12]; at 11.0 µM -2% | [12]; at 33.0 µM 26% | [12]; at 100.0 µM 31% | [13]; at 1.2 µM -3% | [13]; at 3.7 µM -4% | [13]; at 11.0 µM -1% | [13]; at 33.0 µM 19% | [13]; at 100.0 µM 36% | [14]; [16] -9% | [14]; at 50.0 µM 50.6% | [15]; at 1.2 µM 0% | [15]; at 3.7 µM 1% | [15]; at 11.0 µM 3% | [15]; at 33.0 µM 18% | [15]; at 100.0 µM 48%

CCCCCCCCCCCCCCCCCCNC
active: [1]; at 100.0 µM 95% | [2]; at 100.0 µM 86% | [3]; at 100.0 µM 96% | [4]; [17] 90% | [4]; at 100.0 µM 87% | [5]; [17] 95% | [5]; at 100.0 µM 96% | [6]; at 100.0 µM 75% | [7]; [17] 97% | [7]; at 50.0 µM 81.2% | [8]; at 100.0 µM 77% | [9]; [17] 92% | [10]; [17] 96% | [10]; at 50.0 µM 87.1% | [10]; at 100.0 µM 94% | [11]; at 100.0 µM 82% | [12]; at 100.0 µM 70% | [13]; at 100.0 µM 87% | [14]; [17] 94% | [15]; at 100.0 µM 88%
inactive: [1]; at 1.2 µM 15% | [1]; at 3.7 µM -4% | [1]; at 11.0 µM 0% | [1]; at 33.0 µM 14% | [2]; at 1.2 µM 5% | [2]; at 3.7 µM 17% | [2]; at 11.0 µM 12% | [2]; at 33.0 µM 15% | [3]; at 1.2 µM 17% | [3]; at 3.7 µM 25% | [3]; at 11.0 µM 21% | [3]; at 33.0 µM 26% | [4]; at 1.2 µM -10% | [4]; at 3.7 µM 1% | [4]; [16] 34% | [4]; at 11.0 µM -2% | [4]; at 33.0 µM 17% | [4]; at 50.0 µM 68.5% | [5]; at 1.2 µM 14% | [5]; at 3.7 µM 3% | [5]; [16] 50% | [5]; at 11.0 µM -3% | [5]; at 33.0 µM 18% | [5]; at 50.0 µM 69% | [6]; at 1.2 µM -22% | [6]; at 3.7 µM -16% | [6]; at 11.0 µM -16% | [6]; at 33.0 µM -9% | [7]; [16] -6% | [8]; at 1.2 µM 13% | [8]; at 3.7 µM 19% | [8]; at 11.0 µM 2% | [8]; at 33.0 µM -4% | [9]; [16] 32% | [9]; at 50.0 µM 8.1% | [10]; at 1.2 µM 12% | [10]; at 3.7 µM 15% | [10]; [16] 50% | [10]; at 11.0 µM 32% | [10]; at 33.0 µM 20% | [11]; at 1.2 µM -35% | [11]; at 3.7 µM -17% | [11]; at 11.0 µM -40% | [11]; at 33.0 µM -24% | [12]; at 1.2 µM -26% | [12]; at 3.7 µM -10% | [12]; at 11.0 µM -8% | [12]; at 33.0 µM -40% | [13]; at 1.2 µM -9% | [13]; at 3.7 µM -27% | [13]; at 11.0 µM -27% | [13]; at 33.0 µM -16% | [14]; [16] 41% | [14]; at 50.0 µM 61.3% | [15]; at 1.2 µM 17% | [15]; at 3.7 µM 7% | [15]; at 11.0 µM 7% | [15]; at 33.0 µM 18%
